Bioassay records: PubChem, The Scripps Research Institute Molecular Screening Center
Shown are actives, neighbours in structure and some others; about 2.4% of the full set was active somewhere.
CHO-K1 Ca antag = counter-screen for M1 antagonists: effect in parental CHO-K1 cells; ATP-induced calcium, Fluo-8 fluorescence; inhibition, % at 3 µM; 360,000 compounds, 0.6% hits;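 active = inhibition above a per-plate cutoff, the plate's mean sample inhibition plus 3 SD, cut at about 24% in these data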;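 note: 0% = DMSO plus EC80 ATP and 100% = DMSO alone without ATP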
CHO-K1 Ca ag = counter-screen for M1 agonists: effect in parental CHO-K1 cells; activation, % at 3 µM; AID 602248, 2012; 360,000 compounds, 0.48% hits; Fluo-8 calcium fluorescence; scaled to maximal ATP response, vehicle zero; in the data active = activation above about 15%;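 note: untransfected CHO-K1 host cells lacking M1 receptor as counterscreen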
CHRM1 agonist = human M1 muscarinic receptor agonists, primary screen, Fluo-8 calcium fluorescence, CHO-K1 cells, HTS; Muscarinic acetylcholine receptor M1 (Homo sapiens), P11229; CHO-K1 hM1, agonist mode; 0% DMSO, 100% acetylcholine EC100; activation, % at 3 µM; 360,000 compounds, 0.33% hits;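 active = activation above the run's mean compound activation plus 3 SD, cut at about 16% in these data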;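 note: peak over basal fluorescence ratio within a 140 s kinetic read after compound addition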
Target sequence (P11229 whole entry, looked up): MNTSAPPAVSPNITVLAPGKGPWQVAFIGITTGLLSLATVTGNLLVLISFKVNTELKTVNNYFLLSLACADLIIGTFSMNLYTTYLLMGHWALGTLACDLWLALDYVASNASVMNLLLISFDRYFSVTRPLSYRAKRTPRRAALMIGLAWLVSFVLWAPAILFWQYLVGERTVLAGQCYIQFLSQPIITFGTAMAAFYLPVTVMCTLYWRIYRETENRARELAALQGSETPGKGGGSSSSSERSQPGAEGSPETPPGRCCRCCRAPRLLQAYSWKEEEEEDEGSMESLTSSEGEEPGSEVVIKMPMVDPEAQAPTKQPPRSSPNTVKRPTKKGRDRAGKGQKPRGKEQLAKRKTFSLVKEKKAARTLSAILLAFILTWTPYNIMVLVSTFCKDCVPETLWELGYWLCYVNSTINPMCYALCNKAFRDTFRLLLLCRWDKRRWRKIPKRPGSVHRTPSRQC
M1 PAM = human M1 muscarinic receptor positive allosteric modulators, primary screen, CHO-K1 cells, Fluo-8 calcium fluorescence, 1536-well. Muscarinic acetylcholine receptor M1 (Homo sapiens), P11229. CHO-K1 hM1, ACh EC20; 0% = ACh EC20, 100% = maximal ACh. activation, % at 3 µM. 360,000 compounds, 0.088% hits. AID 588819, 2011; in the data active = activation above about 19%, passing the limit was not always enough
CHRM1 antagonist = human M1 muscarinic receptor antagonists, primary screen, CHO-K1 cells, Fluo-8 calcium fluorescence, 1536-well; CHO-K1 hM1, ACh EC80 antagonist; inhibition, % at 3 µM; 360,000 compounds, 1.3% hits; AID 588852, 2011;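 active = percent inhibition above its own plate's cutoff, namely the mean of that plate's compound wells plus 3 SD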;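 note: peak over basal fluorescence ratio during 140 s after agonist addition; 0% = ACh EC80 plus DMSO and 100% = DMSO alone without agonist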
M1 PAM parental = nonselective calcium activators in parental CHO-K1 cells, primary screen, counter-screen for M1 PAM project, cell-based, Fluo-8 calcium fluorescence, full deck, 1536-well; AID 602247, 2012; ATP EC20; 0% at ATP EC20, 100% at ATP max; 360,000 compounds, 0.02% hits; activation, % at 3 µM;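 active = activation above the run cutoff, the mean activation of all test compounds plus 3 SD, cut at about 40% in these data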;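 note: peak over basal fluorescence ratio in a 140 s read after ATP addition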
* hit, by the source's call; x = no result shown.

SMILES	CHO-K1 Ca antag	CHO-K1 Ca ag	CHRM1 agonist	M1 PAM	CHRM1 antagonist	M1 PAM parental
COc1ccc(NC(=S)N2CCN(C(c3ccccc3)c3ccccc3)CC2)c(OC)c1	-8	1	-14	-33	46*	22
CC(OC(=O)/C(C#N)=C/c1ccc(N(C)C)cc1)C(=O)N(C)c1ccccc1 (stereo unspecified)	13	16*	13	-17	24	-17
COc1ccc(OC)c(NC(=O)c2cc(OC(C)=O)cc(C(=O)Nc3cc(OC)ccc3OC)c2)c1	30*	2	2	10	-4	-11
CN(C)S(=O)(=O)c1cccc(NC(=O)c2cccc(S(=O)(=O)N3CCc4ccccc43)c2)c1	1	9	-4	-19	34*	0
CC(=O)c1cccc(NC(=O)c2cccc3c(-c4cccc(C(N)=O)c4)coc23)c1	1	11	5	-13	20	3
O=C(NCCc1nnc2ccc(NCCCN3CCOCC3)nn12)c1ccccc1F	-11	0	-4	-5	-4	-4
O=C(CN1C(=O)c2cccc([N+](=O)[O-])c2C1=O)N1CCN(S(=O)(=O)c2ccccc2)CC1	-17	1	-5	19	-11	23
CCC(C)N(C(=O)Cn1c(Cl)nc2c1c(=O)n(C)c(=O)n2C)C1CCS(=O)(=O)C1 (stereo unspecified)	7	1	2	1	-5	-20
CC(C)Cc1ccc(CN2C(C)C(=O)N(Cc3cn(Cc4ccco4)nn3)CCS2(=O)=O)cc1 (stereo unspecified)	3	0	-1	7	-4	15
CC(C)c1ccccc1NC(=O)c1ccc2ncsc2c1	-9	2	-3	10	-14	7
COc1cc(SC)ccc1C(=O)OCC(=O)NCCNC(=O)COC(=O)c1ccc(SC)cc1OC	6	2	-5	4	-3	-2
C#CCOCCOCCOCCNc1nc(N2CCN(C(=O)CCCCCCCCCCNC(=O)[C@H]([C@@H](C)CC)n3cc(CCCCCN)nn3)CC2)nc(N2CCN(C(=O)CCCCCCCCCCNC(=O)[C@H](CCCCN)n3cc(CCCC(=O)O)nn3)CC2)n1	-10	6	18*	-8	3	6
Cc1ccc(C2(C)NC(=O)N(CC(=O)N3CCc4ccccc43)C2=O)cc1 (stereo unspecified)	-17	20*	29*	8	-17	11
O=C(c1ccc2c(c1)OCO2)C1CCCN(Cc2cc(F)ccc2-n2cccn2)C1 (stereo unspecified)	-13	0	-8	7	-9	10
COc1cccc(-c2cnc(NCc3cc(Cl)ccc3O)n2C)c1	8	1	-6	-27	32*	-3
Cc1nc2ccc(S(=O)(=O)Nc3cccc(-c4nc5cccnc5s4)c3C)cc2s1	3	10	2	-19	39*	0
CCc1nc2ccc(C(=O)NCc3ccccc3OC)cn2c1N(C)Cc1ccc(OC)cc1	-7	2	-8	-14	8	3
CNc1oc(-c2ccc(Cl)cc2)nc1P(=O)(c1ccccc1)c1ccccc1	-14	0	0	5	11	49*
CCN(C(=O)COC(=O)CCCc1c[nH]c2ccccc12)c1c(N)n(Cc2ccccc2)c(=O)[nH]c1=O	-9	0	-4	3	2	3
CC1CCc2nc3sc4c(c3c(N)c2C1)CCCC4 (stereo unspecified)	0	0	-12	-13	2	12
Cc1noc(C)c1COc1ccc(C(=O)Nc2cccnc2)cc1	-11	1	-8	-26	71*	2
Cc1ccc(C)c(NC(=O)CCC(=O)NN=C2CCCC2)c1	-10	2	-3	1	-1	-6
Cc1nccn1CCc1n[nH]c(=S)n1Cc1ccccc1	-4	1	-5	-21	60*	14
CC(=O)CC(=O)Nc1ccn(-c2ccccc2)n1	27*	0	3	-4	16	-9
CC(C)N(C)C(=O)c1ccc(OC2CCN(CCc3ccccc3)CC2)cc1	-9	3	-5	-1	-10	15
SMILES	CHO-K1 Ca antag	CHO-K1 Ca ag	CHRM1 agonist	M1 PAM	CHRM1 antagonist	M1 PAM parental
Nc1nc(Nc2ccccc2)sc1C(=O)c1ccccc1	-11	14	16*	24	-19	18
CC(C)(C)CN1CCC(Oc2cccc(C(=O)NCCCOc3cccnc3)c2)CC1	24*	0	-5	-3	17	-32
Cc1ccc([N+](=O)[O-])c(OCCN2CCC(Cc3ccccc3)CC2)c1	-9	13	-6	-23	84*	-8
C=CCn1c(C)cc(C(=O)CSc2nc3ccccc3[nH]2)c1C	2	18*	1	-27	39*	-8
CCN(CC)CCOC(=O)C1c2ccccc2Oc2ccccc21	-4	1	-9	-22	99*	5
Cc1cnc(C(=O)OCC(=O)c2ccc(C)s2)cn1	-14	0	-3	9	-4	11
Cc1ccc2c(c1)NC(=O)C(CC(=O)NCCCN1CCCCC1C)O2 (stereo unspecified)	2	-1	-14	-2	-9	14
N#CN1CCC(NS(=O)(=O)c2ccc(C(F)(F)F)cc2)C1 (stereo unspecified)	-11	4	3	-7	5	5
CCN1C(=O)/C(=C/C=C2/SCCN2C)SC1=S	12	3	8	6	-4	2
CCOc1ccc2nc(NS(=O)(=O)c3ccc4c(c3)n(C)c(=O)n4C)sc2c1	26*	0	-2	7	-3	9
COc1ccc(S(=O)(=O)NNC(=O)Nc2ccc(C)cc2C)c(OC)c1	-19	1	-3	4	-2	7
Cc1cc(OCC(=O)Nc2ccncc2)c(C)cc1Br	32*	14	4	-19	37*	-15
Cc1cc(C)c(NC(=O)CSCc2c(C)noc2C)c(Cl)c1	2	1	5	1	1	-5
NC1=NC(=O)C(=Cc2ccccc2)S1	5	0	5	27*	-6	-9
Cc1ccc(NC(=O)Nc2c(Cl)cccc2Cl)cn1	-17	7	4	12	-7	20
CC(OC(=O)Cn1cnc2c1c(=O)n(C)c(=O)n2C)C(=O)NC1(C#N)CCCCC1 (stereo unspecified)	9	7	-3	5	-5	-5
O=C(Nc1ncccc1O)c1ccc(Cl)c(S(=O)(=O)N2CCCCC2)c1	38*	0	-2	-6	16	-14
